biological target: Glucose transporter (Leishmania mexicana) (UniProt O61059); test: ST_JUDE_LEISH: Cytotoxicity at 2uM final concentration against transgenic Leishmania Mexicana promastigotes LmGT2 that are glucose transport deficient and complemented with the L. Mexicana glucose transporter 2. Activity is measured by DNA content using SYBR green in vitro; type: functional

SMILES	inhibition [%]
COc1cc2/c(=N/c3ccc(Br)cc3F)nc[nH]c2cc1OCC1CCN(C)CC1	0.95
CCOc1cc[nH]c(=O)n1	-0.68
CC(CNC1CCN(CCn2c(=O)ccc3ccc(F)cc32)CC1)c1ccccc1 (stereo not given)	-0.24
Nc1cnc(C#Cc2cc3ncnc(N(CCN4CCOCC4)c4ccc(OCc5cccc(F)c5)c(Cl)c4)c3s2)cn1	-3.58
Cc1nnsc1C(=O)Nc1cccc(-c2csc(-c3nc4ccccc4[nH]3)c2)c1	1.45
CN1CCN(Cc2ccc(-c3ccc4c(Nc5ccc(Cl)cc5F)ccnc4c3)o2)CC1	11.1
CCCN1CCC(NCc2cn(C)nc2-c2ccc(Oc3ccccc3)cc2)CC1	11.5
O=C(NC1CCN(Cc2ccccc2)CC1)c1ccc2c(=O)n(Cc3ccc(Cl)cc3)c(=S)[nH]c2c1	1.31
COc1cc2nc(NCc3cccc(CNC(=O)c4ccc(-c5ccc(C(C)=O)cc5)cc4)c3)nc(N)c2cc1OC	0.66
COc1ccc(CCn2c(=N)c(C(=O)NCc3cccnc3)cc3c(=O)n4cccc(C)c4nc32)cc1	0.26
c1ccc2[nH]c(CN(Cc3nc4ccccc4[nH]3)Cc3nc4ccccc4[nH]3)nc2c1	-0.29
CCN(CC)CCN(Cc1ccc(-c2ccc(C(F)(F)F)cc2)cc1)C(=O)Cn1cc(Cc2cnn(C)c2)c(=O)nc1/C=C/c1cccc(F)c1F	2.54
O=C(Nc1ccc(I)cc1)Nc1ccc(Cn2ncc(N3CCCNCC3)c(Cl)c2=O)cc1	0.24
O=C(N[C@@H](CC1CCCCC1)C(=O)NCc1cccc(C(F)(F)F)c1)c1ccc(O)c(-c2ccc(Cl)c(Cl)c2)c1	1.16
O=C(Nc1cccc(-c2ccc(-c3nc4cc(F)ccc4[nH]3)cc2)c1)Nc1ccc(Cl)c(Cl)c1	5.84
CCCCCN1CCC(CNS(=O)(=O)c2ccc(C(=O)Nc3cccc(C(F)(F)F)c3)cc2)CC1	-0.33
CCN1CCC(N(Cc2ccc(-c3ccc(C(F)(F)F)cc3)cc2)C(=O)Cn2nc(C)c(=O)cc2SCc2ccc(F)cc2)CC1	0.46
CN(C)CCn1c(N)c(-c2nc3ccccc3s2)c2nc(C#N)c(C#N)nc21	3.11
Nc1oc2c(CN3CCCCCC3)c(O)ccc2c(=O)c1-c1nc2ccccc2s1	2.85
COc1cccc(-c2cnc(-c3ccncc3)nc2C2CCN(Cc3ccc(NC(C)=O)cc3)CC2)c1	1.53

SMILES	inhibition [%]
CC(=O)Nc1ccc(-c2nc3ccc(-c4nc5ccc(NC(C)=O)cc5[nH]4)cc3[nH]2)cc1	5.3
Oc1cc(NC[C@H]2CCC[C@@H]2NCc2cc(Br)cc(Br)c2)nc2ccccc12	3.27
CCNS(=O)(=O)c1ccc(Oc2ccc([N+](=O)[O-])cc2)cc1	-1.68
O=C(Nc1ccc2c(c1)CN(Cc1ccc(N3CCCC3)o1)CCC2)c1ccoc1	2.73
COc1cc(Cc2cnc(N)nc2N)cc(OCCCOc2ccccc2)c1OC	4.99
CN1CCN(CCCSc2ccc3c(c2)ncn3-c2cc(OCc3ccccc3C(F)(F)F)c(C(N)=O)s2)CC1	0.97
Cc1ccc(CN2CCN(c3cc4c(cc3Cl)CCN4C(=O)Cc3ccc(Cl)c(NC(=O)Nc4cccc(C#N)c4)c3)CC2)cc1	-0.62
CC(Cl)=CCc1c(C)nc2c(ccc3ccccc32)c1O	3.58
Cc1cc(NC(=O)NCCN2CCC(NS(=O)(=O)c3cccc(Br)c3)C2)c2ccccc2n1 (stereo not given)	0.42
COc1cc2c(cc1OCCN1CCC(N3CCCCC3)CC1)N(C(=O)/C=C/c1ccccc1Cl)CC2	1.83
O=c1c2c([nH]c3cc(Cl)ccc13)CCCC2	3.09
CCOC(=O)CN1Cc2cc(NCc3ccc4ccc5nc(C)[nH]c(=O)c5c4c3)ccc2C1=O	-0.88
FC(F)(F)c1ccc(CNC2CCN(CC3CCCCC3)CC2)cc1	8.5
Cc1cccc(Nc2nc(C)cc(N3CCCN(CC4CCCCC4)CC3)n2)c1	-0.15
Cc1[nH]c(C)c(-c2ccc(OCc3ccc(F)cc3)cc2)c(=O)c1Br	-1.56
CCCCCOc1ccc(C(=NC)N(CCCCC)CCCCC)c2ccccc12	7.32
CC(C)N1CCN(c2ccc(OCCCN3CCN(c4cccc(Cl)c4Cl)CC3)c(C(F)(F)F)c2)CC1	-0.82
NCC1CCCN1Cc1ccc(-c2cccc(-c3nc4cc(C(F)(F)F)ccc4[nH]3)c2)cc1 (stereo not given)	3.17
O=C1CN(C(=O)CCC2CCCC2)C(c2ccc(F)cc2)c2cc(F)ccc2N1 (stereo not given)	0.37
Cc1noc(C)c1-c1cccc(CNCc2ccc(-c3ccc(-c4nc5cccc(C)c5[nH]4)cc3)cc2)c1	-0.62

— ChEMBL document CHEMBL3433997, “St. Jude Leishmania screening dataset” (2016)
